Reference: paper PMC8384837, “Expanding the binding specificity for RNA recognition by a PUF domain”

Experiments:
Assay in all cases: yeast three-hybrid, YBZ-1, SC-Leu-His + 0.5 mM 3-AT, 4 days
Conditions in all cases: tags: N-Gal4 AD-HA kept; label: inside an RPR1-promoter hybrid RNA with tandem MS2 sites; ssRNA
PUM1 PUF domain R7-KYW = PUM1 PUF domain R7-KYW (Homo sapiens, UniProt Q14671 828-1176, S1079K;N1080Y;E1083W)
In short: (§1)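 Matching RNA elements and Pumilio-1 PUF domain libraries, randomized at the three base-contacting residues of every repeat, were co-expressed from a centromeric plasmid in strain YBZ-1 (LexA–MS2 coat fusion, HIS3 reporter). The repeat regions were PCR-amplified and Illumina-sequenced from cells grown four days on SC-Leu (input) or SC-Leu-His + 0.5 mM 3-AT (selection). The interaction score is the log change in variant frequency from input to selection. It is computed in log2, with a pseudocount of 1 for absent variants.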

PUM1 PUF domain R7-RPQ = PUM1 PUF domain R7-RPQ (Homo sapiens, UniProt Q14671 828-1176, S1079R;N1080P;E1083Q)
In short: as §1

PUM1 PUF domain R4-EPG = PUM1 PUF domain R4-EPG (Homo sapiens, UniProt Q14671 828-1176, N971E;H972P;Q975G)
In short: as §1

PUM1 PUF domain R4-VRG = PUM1 PUF domain R4-VRG (Homo sapiens, UniProt Q14671 828-1176, N971V;H972R;Q975G)
In short: as §1

PUM1 PUF domain R6-RWV = target: T1, PUM1 PUF domain R6-RWV (Homo sapiens, UniProt Q14671 828-1176, N1043R;Y1044W;Q1047V)
T1 sequence: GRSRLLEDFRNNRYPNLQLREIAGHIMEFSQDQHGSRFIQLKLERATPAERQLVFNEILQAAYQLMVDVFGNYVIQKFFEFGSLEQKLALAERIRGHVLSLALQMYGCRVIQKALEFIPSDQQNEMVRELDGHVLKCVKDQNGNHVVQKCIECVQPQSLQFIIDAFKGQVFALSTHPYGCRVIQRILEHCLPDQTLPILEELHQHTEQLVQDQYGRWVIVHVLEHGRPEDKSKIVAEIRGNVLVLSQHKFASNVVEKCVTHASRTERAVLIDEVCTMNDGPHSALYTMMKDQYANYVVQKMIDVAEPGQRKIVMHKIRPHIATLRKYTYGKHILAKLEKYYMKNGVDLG
In short: as §1

PUM1 PUF domain R5-NCR = PUM1 PUF domain R5-NCR (Homo sapiens, UniProt Q14671 828-1176, C1007N;R1008C;Q1011R)
In short: as §1

PUM1 PUF domain R5-MHM = PUM1 PUF domain R5-MHM (Homo sapiens, UniProt Q14671 828-1176, C1007M;R1008H;Q1011M)
In short: as §1

PUM1 PUF domain R3-FRP = PUM1 PUF domain R3-FRP (Homo sapiens, UniProt Q14671 828-1176, C935F;Q939P)
In short: as §1

PUM1 PUF domain R1-GGE = PUM1 PUF domain R1-GGE (Homo sapiens, UniProt Q14671 828-1176, S863G;R864G;Q867E)
In short: as §1

**Q.** With “GGCUAGAACUAGUGGAUCCCCCGGCGCCCGGCGGCUCGAGCCCGGGUAAGUCUAAAUAGUCUGCAUGCCGCCGGGCGCCAUGCCUGCAGGUCGACUCUAGAAAACAUG” as the sequence, how does the binding signal (PUM1 PUF domain R7-KYW) read?
**A.** 3.27 log2 enrichment (interaction score)

**Q.** And the binding signal (PUM1 PUF domain R7-RPQ)?
**A.** 2.7 log2 enrichment (interaction score)

**Q.** Which results are given for “GGCUAGAACUAGUGGAUCCCCCGGCGCCCGGCGGCUCGAGCCCGGGUAAGUGUAAAUAGUCUGCAUGCCGCCGGGCGCCAUGCCUGCAGGUCGACUCUAGAAAACAUG”?
**A.** binding signal (PUM1 PUF domain R4-EPG): 1.2 log2 enrichment (interaction score); binding signal (PUM1 PUF domain R4-VRG): 4.34 log2 enrichment (interaction score); binding signal (PUM1 PUF domain R6-RWV): 5.13 log2 enrichment (interaction score)

**Q.** With “GGCUAGAACUAGUGGAUCCCCCGGCGCCCGGCGGCUCGAGCCCGGGUAAGUGUAUAUAGUCUGCAUGCCGCCGGGCGCCAUGCCUGCAGGUCGACUCUAGAAAACAUG” as the sequence, how does the binding signal (PUM1 PUF domain R4-EPG) read?
**A.** 2.97 log2 enrichment (interaction score)

**Q.** For “GGCUAGAACUAGUGGAUCCCCCGGCGCCCGGCGGCUCGAGCCCGGGUAAGUGUCAAUAGUCUGCAUGCCGCCGGGCGCCAUGCCUGCAGGUCGACUCUAGAAAACAUG”, which binding signal (PUM1 PUF domain R5-NCR) is on record?
**A.** 1.7 log2 enrichment (interaction score)

**Q.** “GGCUAGAACUAGUGGAUCCCCCGGCGCCCGGCGGCUCGAGCCCGGGUAAGUGUUAAUAGUCUGCAUGCCGCCGGGCGCCAUGCCUGCAGGUCGACUCUAGAAAACAUG” was tested. Which binding signal (PUM1 PUF domain R5-NCR) did it give?
**A.** 4.23 log2 enrichment (interaction score)

**Q.** How did the binding signal (PUM1 PUF domain R5-MHM) turn out when “GGCUAGAACUAGUGGAUCCCCCGGCGCCCGGCGGCUCGAGCCCGGGUAAGUGUGAAUAGUCUGCAUGCCGCCGGGCGCCAUGCCUGCAGGUCGACUCUAGAAAACAUG” was run?
**A.** 2.99 log2 enrichment (interaction score)

**Q.** With “GGCUAGAACUAGUGGAUCCCCCGGCGCCCGGCGGCUCGAGCCCGGGUAAGUGUAAGUAGUCUGCAUGCCGCCGGGCGCCAUGCCUGCAGGUCGACUCUAGAAAACAUG” as the sequence, how does the binding signal (PUM1 PUF domain R3-FRP) read?
**A.** 2.47 log2 enrichment (interaction score)

**Q.** With “GGCUAGAACUAGUGGAUCCCCCGGCGCCCGGCGGCUCGAGCCCGGGUAAGUGAAAAUAGUCUGCAUGCCGCCGGGCGCCAUGCCUGCAGGUCGACUCUAGAAAACAUG” as the sequence, how does the binding signal (PUM1 PUF domain R6-RWV) read?
**A.** 2.99 log2 enrichment (interaction score)

**Q.** With “GGCUAGAACUAGUGGAUCCCCCGGCGCCCGGCGGCUCGAGCCCGGGUAAGUUUAAAUAGUCUGCAUGCCGCCGGGCGCCAUGCCUGCAGGUCGACUCUAGAAAACAUG” as the sequence, how does the binding signal (PUM1 PUF domain R7-RPQ) read?
**A.** 5.16 log2 enrichment (interaction score)

**Q.** Which binding signal (PUM1 PUF domain R1-GGE) does the source give for “GGCUAGAACUAGUGGAUCCCCCGGCGCCCGGCGGCUCGAGCCCGGGUAAGUGUAAAUGGUCUGCAUGCCGCCGGGCGCCAUGCCUGCAGGUCGACUCUAGAAAACAUG” here?
**A.** 2.22 log2 enrichment (interaction score)
